7 compounds from PubChem BioAssay (NCI) can be followed below.

Among the test systems are NCI-H23 lung; NCI-H226 lung; NCI-H322M lung; HOP-62 NSCLC; NCI-H460 lung; HOP-92 NSCLC; NCI-H522 lung; A549/ATCC NSCLC; 786-0 renal; COLO 205 colon; DU-145 prostate; K-562 leukemia; MALME-3M melanoma; MDA-MB-231 breast; RXF 393 renal; SF-268 CNS; SF-295 CNS; SF-539 CNS; UACC-257 melanoma; M14 melanoma.
Assay in all cases: NCI-60 one-dose screen, 48 h (100 = growth as untreated, 0 = no growth, -100 = all killed)
Holding throughout (details): 10 µM unless noted

About 83,000 compounds went through this panel and 20% of them were active in at least one assay; those are over-represented in the sample as a whole.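 Negative percent growth values reflect cell death: -40 means 40% of the cells present at the start died, and -100 means all died.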 A number with no mark means an inactive call. Activity calls are given as the source filed them. Rule for the calls: active = growth percent below 10; inactive = the rest.

`COc1cc(-c2ccc(-c3ccc(C(=N)N)s3)s2)cc(OC)c1OC`: the growth in the test with NCI-H23 lung was 71.5%; with NCI-H226 lung, 89.4%; with NCI-H322M lung it was 69.1%; in the test on HOP-62 NSCLC, 69.9%; in the test with NCI-H460 lung it was 17.3%; in the test with HOP-92 NSCLC, 33.6%. Moreover, the growth in the test with NCI-H522 lung was 61.5%; with A549/ATCC NSCLC, 32.8%; in the test on 786-0 renal, 9.32% (active); with COLO 205 colon, -61.8% (active); in the test with DU-145 prostate it was 36.2%; in the test with K-562 leukemia, -33.6% (active). The growth in the test with MALME-3M melanoma was -90.7% (active); with MDA-MB-231 breast, 10%; in the test on RXF 393 renal, 54.1%; in the test on SF-268 CNS, 46.8%; with SF-295 CNS it was 51%; in the test on SF-539 CNS, -35.6% (active). For the same compound, the growth in the test on UACC-257 melanoma is 75.7%; with M14 melanoma it was -53.4% (active).
Regarding `CC(=O)O[C@H]1C[C@@]2(C)[C@@H](C[C@@H](O)[C@H]3[C@@]4(C)CC[C@H](N5CCCC5)[C@@H](C)[C@@H]4CC[C@@]32C)/C1=C(\CCC=C(C)C)C(=O)O`, the growth in the test on NCI-H23 lung is 95.7%; with NCI-H226 lung it was 94.6%; in the test on NCI-H322M lung, 101%; in the test on HOP-62 NSCLC it was 100%; in the test with NCI-H460 lung, 101%; in the test with HOP-92 NSCLC it was 83.7%. Besides, the growth in the test on NCI-H522 lung was 91.2%; in the test on A549/ATCC NSCLC it was 102%; in the test on 786-0 renal, 105%; in the test on COLO 205 colon, 108%; in the test on DU-145 prostate, 105%; in the test on K-562 leukemia, 14.8%. Also, the growth in the test on MALME-3M melanoma was 95.6%; with MDA-MB-231 breast, 109%; in the test with RXF 393 renal, 98.9%; with SF-268 CNS, 98.9%; with SF-295 CNS, 96.3%; in the test with SF-539 CNS, 96.1%. The growth in the test on UACC-257 melanoma is 98.1%; in the test with M14 melanoma, 92.2%.
As for `CCCCC/C=C/CCC(=O)N[C@H]1[C@H](Oc2c3cc4cc2Oc2ccc(cc2Cl)[C@@H](O[C@@H]2O[C@H](CO)[C@@H](O)[C@H](O)[C@H]2NC(C)=O)[C@@H]2NC(=O)[C@H](NC(=O)[C@@H]4NC(=O)[C@H]4NC(=O)[C@@H](Cc5ccc(c(Cl)c5)O3)NC(=O)[C@@H](N)c3ccc(O)c(c3)Oc3cc(O)cc4c3)c3ccc(O)c(c3)-c3c(O[C@H]4O[C@H](CO)[C@@H](O)[C@H](O)[C@@H]4O)cc(O)cc3[C@H](C(=O)O)NC2=O)O[C@H](CO)[C@H](O)[C@@H]1O`, the growth in the test on NCI-H23 lung is 93.4%; in the test with NCI-H226 lung, 105%; in the test on NCI-H322M lung it was 108%; in the test on HOP-62 NSCLC it was 113%; in the test with NCI-H460 lung, 107%; with HOP-92 NSCLC, 96.4%. In addition, the growth in the test on NCI-H522 lung is 103%; in the test on A549/ATCC NSCLC, 99.8%; with 786-0 renal, 101%; in the test on COLO 205 colon it was 103%; in the test with DU-145 prostate it was 112%; in the test on K-562 leukemia, 98.6%. Besides, the growth with MALME-3M melanoma was 108%; in the test on MDA-MB-231 breast, 100%; in the test on RXF 393 renal, 112%; with SF-268 CNS, 98.5%; in the test with SF-295 CNS, 94.8%; in the test on SF-539 CNS it was 110%. Moreover, the growth with UACC-257 melanoma was 89.4%; in the test with M14 melanoma, 109%.
Consider `COc1ccc(-c2nc(SCCC(C)C)nc(N/N=C(/C)c3ccc(N)cc3)c2C#N)cc1`, for which the growth was 92.9% in the test with NCI-H23 lung; 88.9% in the test with NCI-H226 lung; 86% in the test on NCI-H322M lung; 89.9% in the test with HOP-62 NSCLC; 101% in the test with NCI-H460 lung; 96.8% with HOP-92 NSCLC. In addition, the growth with NCI-H522 lung was 90.6%; in the test on A549/ATCC NSCLC, 98.4%; in the test with 786-0 renal, 97.9%; with COLO 205 colon, 109%; in the test on DU-145 prostate, 97.1%; in the test with K-562 leukemia it was 94.3%. In addition, the growth was 104% with MALME-3M melanoma; 82.3% with MDA-MB-231 breast; 86.2% with RXF 393 renal; 92% with SF-268 CNS; 102% in the test on SF-295 CNS; 87.9% in the test on SF-539 CNS. The growth is 102% in the test on UACC-257 melanoma and 111% in the test with M14 melanoma.
Turning to `CC(C)(C)n1cc(-c2ccnc(NCCNS(=O)(=O)c3ccc(C(F)(F)F)cc3)c2)c(-c2ccccc2)n1`, the growth in the test with NCI-H23 lung is 83%; with NCI-H226 lung, 89.4%; in the test with NCI-H322M lung, 99.5%; in the test on HOP-62 NSCLC, 97.8%; with NCI-H460 lung it was 93.8%; in the test on HOP-92 NSCLC it was 3.62% (active). Besides, the growth in the test with NCI-H522 lung was 85.9%; in the test with A549/ATCC NSCLC, 78.2%; with 786-0 renal it was 80.5%; with COLO 205 colon, 87.3%; in the test with DU-145 prostate it was 99.2%; in the test with K-562 leukemia it was 44.3%. Besides, the growth in the test with MALME-3M melanoma was 109%; in the test on MDA-MB-231 breast it was 92.1%; in the test with RXF 393 renal, 87.8%; in the test on SF-268 CNS, 95.3%; with SF-295 CNS, 83.7%; with SF-539 CNS it was 82.2%. Moreover, the growth in the test with UACC-257 melanoma is 104%; in the test with M14 melanoma it was 88.8%.
On to `CCOC(=O)/C=C1\S/C(=N\Nc2cc(=O)[nH]c3ccc(OC)cc23)N(c2ccccc2)C1=O`, for which the growth was 94% in the test with NCI-H23 lung; 93.2% in the test with NCI-H226 lung; 101% in the test with NCI-H322M lung; 97.5% with HOP-62 NSCLC; 110% in the test on NCI-H460 lung; 89.7% in the test on HOP-92 NSCLC. The growth in the test on NCI-H522 lung was 83.3%; with A549/ATCC NSCLC, 104%; with 786-0 renal it was 94.4%; in the test with COLO 205 colon it was 95.7%; in the test with DU-145 prostate it was 98.6%; with K-562 leukemia, 86.5%. Besides, the growth is 101% in the test with MALME-3M melanoma; 107% with MDA-MB-231 breast; 111% in the test with RXF 393 renal; 101% with SF-268 CNS; 102% with SF-295 CNS; 97.4% in the test on SF-539 CNS. Moreover, the figures for the growth with UACC-257 melanoma and with M14 melanoma were 102% and 99.9%, respectively.
Turning to `CN1C(=O)N(C)C2C1NN=c1s/c(=C\c3ccc(F)cc3)c(=O)n12` (stereo not given), the growth in the test with NCI-H23 lung is 50.8%; with NCI-H226 lung, 62.9%; in the test with NCI-H322M lung, 53.6%; in the test on HOP-62 NSCLC, 46.7%; with NCI-H460 lung, 13%; in the test on HOP-92 NSCLC, 47%. For the same compound, the growth in the test with NCI-H522 lung was 2.08% (active); in the test on A549/ATCC NSCLC, 24.8%; with 786-0 renal it was 40.7%; in the test on COLO 205 colon, 12.5%; in the test on DU-145 prostate it was 58.5%; with K-562 leukemia, 11.4%. For the same compound, the growth in the test with MALME-3M melanoma is 31.5%; with MDA-MB-231 breast it was 29.4%; with RXF 393 renal, 38.5%; with SF-268 CNS, 58.7%; in the test with SF-295 CNS, 28.8%; with SF-539 CNS, 29.7%. Besides, the figures for the growth with UACC-257 melanoma and in the test on M14 melanoma were 1.68% (active) and 23.1%, respectively.
